For 53 molecules, protection from H2O2 cell death results are on record in PubChem BioAssay AID588492 (Sanford-Burnham Center for Chemical Genomics, 2011).

SMILES strings stand for the structures. Screen size: about 360,000 compounds; about 2,300 (0.64%) were called active.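 The calls were made as follows: active = compounds giving at least 50% protection of heart cells from peroxide-induced death in the single-dose screen, raw or plate-pattern-corrected value; inactive = the rest.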 The full list was thinned out, with actives kept by preference.

A short description of this assay: H9c2 cardiomyocyte survival under peroxide injury – uHTS, H9c2 cells, ATPLite luminescence, primary screen (AID 588492).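 Also: 0% = DMSO wells with peroxide and 100% = DMSO wells without peroxide.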 The settings on record: H9c2 cardiomyocytes, 2 h, at 20 µM, hits give high values.
Regarding `O=C(COC(=O)c1ccc(S(=O)(=O)N2CCCCCC2)cc1)Nc1ccccc1C(F)(F)F`, the protection from H2O2 cell death was 2.5% (inactive).

On to `O=C(CNS(=O)(=O)c1ccc2c(c1)OCCCO2)N1CCN(c2ccc(F)cc2)CC1`, for which the protection from H2O2 cell death was -3.7% (inactive).

Take `O=C(Cn1cnc2ccccc21)Nc1ccccc1-c1ccccc1`: the protection from H2O2 cell death is -5.3% (inactive).

Regarding `Cc1cc(C)nc(Nc2n[nH]c(-c3ccccc3N)n2)n1`, the protection from H2O2 cell death is -9.5% (inactive).

For the molecule `COc1cccc(N2CC(C(=O)NCc3n[nH]c(=O)c4ccccc34)CC2=O)c1` (stereo not drawn), the protection from H2O2 cell death is 50.2% (active).

As to `O=C(CNC(=O)c1ccc(Cl)cc1Cl)NCC(=O)Nc1ccccc1N1CCOCC1`, the protection from H2O2 cell death is -2.6% (inactive).

For the molecule `Cn1c2c(c(=O)n(C)c1=O)C(c1ccc(O)cc1)Nc1ccccc1O2` (stereo not drawn), the protection from H2O2 cell death is 2.1% (inactive).

With `Cc1ccc(C)c(C(=O)COC(=O)Cn2[nH]c(=O)c3ccccc3c2=O)c1`, the protection from H2O2 cell death was 82% (active).

Consider `CC1CCN(C(=O)CN(c2ccc(Oc3ccccc3)cc2)S(C)(=O)=O)CC1`, for which the protection from H2O2 cell death was -13.4% (inactive).

`O=C(NCC1(N2CCCCC2)CCCCC1)c1cccc(S(=O)(=O)Nc2ccccc2Cl)c1`: the protection from H2O2 cell death was 28.2% (inactive).

Consider `O=C(NN=Cc1ccc2c(c1)CCC2)c1ccccc1O`, for which the protection from H2O2 cell death was -17.8% (inactive).

Turning to `Cc1cc(C)c(C(N)=O)c(Cl)n1`, the protection from H2O2 cell death was 0.4% (inactive).

With `CCOc1ncccc1C(=O)N(CC)CC(=O)Nc1ccc(NC(C)=O)cc1`, the protection from H2O2 cell death is -4.3% (inactive).

Consider `Cc1c(CCC(=O)O)c(=O)oc2c(C)c(OCc3ccccc3Cl)ccc12`, for which the protection from H2O2 cell death is 1.3% (inactive).

For `COc1ccc([C@H]2N[C@]3(CCCN(CC4CCCCC4)C3=O)[C@H]3C(=O)N(C)C(=O)[C@@H]23)cc1`, the protection from H2O2 cell death is 5.5% (inactive).

With `Cn1nc([N+](=O)[O-])nc1Sc1ccc(C(C)(C)C)cc1`, the protection from H2O2 cell death is -11.1% (inactive).

With `Cc1nc2ccccc2n1CC(=O)N/N=C/c1cccs1`, the protection from H2O2 cell death is -3.1% (inactive).

For the molecule `COc1ccc(C(=O)CSc2nnc(NC(=O)C3CC(=O)N(c4cccc(OC)c4)C3)s2)cc1` (stereo not drawn), the protection from H2O2 cell death was -1.6% (inactive).

As to `Cc1ccc(C(=O)C(C)OC(=O)Cc2n[nH]c(=O)c3ccccc23)cc1C` (stereo not drawn), the protection from H2O2 cell death is 12.9% (inactive).

As for `Cc1ccc(OCC(=O)Nc2ccc3oc(=O)ccc3c2)cc1C`, the protection from H2O2 cell death was 0.6% (inactive).

On to `COc1cc(-c2nnc(NC(=O)C3=COCCO3)o2)cc(OC)c1OC`, for which the protection from H2O2 cell death is -5.7% (inactive).

As for `Cc1ccc(O)c(/C=N/NC(=O)COc2ccc3c(C)cc(=O)oc3c2)c1`, the protection from H2O2 cell death was 38.5% (inactive).

Turning to `COc1cc2[nH]c(O)c(C=O)c2cc1OC`, the protection from H2O2 cell death was 4.5% (inactive).

Consider `COc1ccc(-n2c(SCC(=O)OC(C)C)nnc2-c2ccccn2)cc1`, for which the protection from H2O2 cell death was 4% (inactive).

As for `Cn1nnnc1-c1cc(Cl)cc(Cl)c1`, the protection from H2O2 cell death is -2.9% (inactive).

As for `COC(=O)c1ccc(Nc2ncnc3sccc23)cc1`, the protection from H2O2 cell death is 5.6% (inactive).

On to `Nc1ccc2nc3c(=O)[nH]c(=S)[nH]c3nc2c1`, for which the protection from H2O2 cell death was -6.1% (inactive).

With `O=C(N/N=C/c1ccccc1O)/C(=C/c1ccccc1)CCO`, the protection from H2O2 cell death is 35.8% (inactive).

Take `CCOC(=O)Nc1ccc(S(=O)(=O)N(C)C(C)C)cc1`: the protection from H2O2 cell death was 3.1% (inactive).

Regarding `CCC(C)(C)NC(=O)C(c1ccccn1)N(C(=O)c1csnn1)c1ccccc1` (stereo not drawn), the protection from H2O2 cell death was 1.1% (inactive).

As for `COc1ccc(NC(=O)c2oc3ccc(S(=O)(=O)N4CCOCC4)cc3c2C)cc1`, the protection from H2O2 cell death is 52.7% (active).

Take `COc1cc(N=Cc2c(O)[nH]c3ccccc23)cc(OC)c1OC`: the protection from H2O2 cell death was 69.8% (active).

Take `CC(=O)Nc1cccc(-c2cc(NC=O)c3ncc(-c4ccc(F)c(Cl)c4)n3c2)c1`: the protection from H2O2 cell death is 47.5% (inactive).

As for `CCOc1cc2c(Cl)ncnc2c(OCC)c1OCC`, the protection from H2O2 cell death was 0.8% (inactive).

On to `CC1CCCCC1NC(=O)COc1ccc(C#N)cc1` (stereo not drawn), for which the protection from H2O2 cell death was 7% (inactive).

Take `Cc1cc(C(=O)N/N=C/c2cc([N+](=O)[O-])cc(C)c2O)n[nH]1`: the protection from H2O2 cell death is 58.2% (active).

In the case of `O=C(CSCc1ccccc1Cl)NNC(=O)c1ccccc1`, the protection from H2O2 cell death is 1.3% (inactive).

Take `Cc1cc(C(F)F)nn1CC(=O)NC1CCCCCC1`: the protection from H2O2 cell death was -3.7% (inactive).

For `Oc1ccc(Br)cc1C=Nc1ccc2[nH]ncc2c1`, the protection from H2O2 cell death was 63.8% (active).

For the molecule `CC(C)c1nnc(NC(=O)C2CC(=O)N(CCc3ccc(F)cc3)C2)s1` (stereo not drawn), the protection from H2O2 cell death was -4.8% (inactive).

As for `COc1ccc(S(=O)(=O)N2CCN(C(=S)NCC3CCCO3)CC2)cc1OC` (stereo not drawn), the protection from H2O2 cell death is -4.4% (inactive).

Consider `Cc1cc(C)c2c(n1)sc1c(=O)n(-c3ccccc3)c(=O)[nH]c12`, for which the protection from H2O2 cell death is 4.5% (inactive).

On to `CC1(C)Cc2c(C#N)c(SCc3nc4ccccc4[nH]3)nc(N3CCOCC3)c2CO1`, for which the protection from H2O2 cell death was 50.1% (active).

Turning to `CCSc1nnc(SCC(=O)NNC(=O)c2ccccc2F)s1`, the protection from H2O2 cell death is -2.9% (inactive).

Turning to `COc1ccc(S(=O)(=O)NC(=O)C2(C)CCN2C(=O)COc2ccc(Cl)cc2)cc1` (stereo not drawn), the protection from H2O2 cell death was 5.6% (inactive).

On to `O=C(N/N=C/c1cc([N+](=O)[O-])ccc1O)/C(=C\c1cccs1)NC(=O)c1ccccc1`, for which the protection from H2O2 cell death was 54.9% (active).

On to `S=c1ccc2ccccc2[nH]1`, for which the protection from H2O2 cell death was 4.8% (inactive).

For `CCCCC(=O)NC(c1ccc(OC)c(OC)c1)c1ccc2cccnc2c1O` (stereo not drawn), the protection from H2O2 cell death was 36.9% (inactive).

With `Cc1cccn2c(=O)nc(SCC(=O)NCc3ccccc3Cl)nc12`, the protection from H2O2 cell death is -5.6% (inactive).

Regarding `CC(=O)Nc1cccc(-c2nc3ccccc3s2)c1C`, the protection from H2O2 cell death was -3.3% (inactive).

Take `COc1ccc(C(C(=O)NCc2ccccc2)N(Cc2cccs2)C(=O)c2cnccn2)cc1` (stereo not drawn): the protection from H2O2 cell death was 79.8% (active).

Turning to `O=C(COC(=O)Cn1[nH]c(=O)c2ccccc2c1=O)Nc1ncc(Cl)cc1Cl`, the protection from H2O2 cell death is 79.9% (active).

Turning to `CC(=O)Nc1cccc(-c2cc(NC(C)=O)c3ncc(-c4ccccc4)n3c2)c1`, the protection from H2O2 cell death was 57.6% (active).
